Compounds with a hit are over-represented: about 1.7% of the library has one in this group of screens.
Rin1-Abl PPI inh – inhibitors of Rin1-Abl protein binding, primary screen, biochemical, TR-FRET; 360,000 compounds, 0.4% hits; inhibition, % at 7.35 µM; AID 588664, 2011; Tyrosine-protein kinase ABL1 (Homo sapiens) + Ras and Rab interactor 1 (Homo sapiens), …; in the data active means inhibition above about 5%, passing the limit was not always enough
LYPLA2 counter – LYPLA2 inhibitors, primary screen, counter-screen for PME1 inhibitor project, biochemical, fluorescence polarization, FP-Rh probe ABPP; inhibition, % at 5.9 µM; AID 2177, 2009; 320,000 compounds, 0.38% hits; recombinant LYPLA2;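 active means inhibition above the screen-wide mean plus 3 SD, limit set per campaign, cut at about 26% in these data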;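 further: 0% = LYPLA2 with DMSO and 100% = wells lacking LYPLA2 enzyme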
LYPLA1 inh – LYPLA1 inhibitors, primary screen, counter-screen for PME1 inhibitor project, biochemical, fluorescence polarization, FP-Rh probe ABPP. Acyl-protein thioesterase 1 (Homo sapiens), O75608. recombinant LYPLA1. inhibition, % at 5.9 µM. 320,000 compounds, 0.16% hits;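 active means inhibition above the mean of all tested compounds plus 3 SD, set per campaign, cut at about 14% in these data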;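 further: inhibitors block serine hydrolase probe labeling of LYPLA1 so polarization falls; 0% = enzyme with DMSO and 100% = wells lacking LYPLA1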
Hck-Nef inh – inhibitors of Nef-activated human Hck kinase, primary screen, biochemical, Z-Lyte FRET, 384-well, Hck-YEEI; inhibition, % at 20 µM; Recombinant Hck-YEEI plus Nef, Z-Lyte FRET kinase assay; 220,000 compounds, 0.68% hits;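 active means Hck-Nef kinase inhibition above about 50%, limit read from the data; inactive means inhibition below that limit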;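 further: 0% = DMSO with Hck plus Nef and 100% = Hck alone without Nef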
p97 inhibitor – inhibitors of human p97 ATPase, primary screen, biochemical. Transitional endoplasmic reticulum ATPase (Homo sapiens), P55072. recombinant p97 ATPase, Kinase-Glo ATP luminescence, 3 h. inhibition, % at 8 µM. 220,000 compounds, 0.42% hits; in the data active means inhibition above about 15%;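 further: 0% = DMSO vehicle and 100% = wells lacking enzyme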
PREPL inhibitor – PREPL enzyme inhibitors, primary screen, biochemical, fluorescence polarization | Prolyl endopeptidase-like (Homo sapiens), Q4J6C6 | recombinant PREPL, fluorescence polarization activity-based probe | inhibition, % at 5.96 µM | 320,000 compounds, 0.68% hits; in the data active means inhibition above about 43%;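 further: 0% = enzyme with DMSO and 100% = wells lacking enzyme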
LYPLA2 conf – LYPLA2 inhibitors, retest, confirmation, counter-screen for PME1 inhibitor project, biochemical, fluorescence polarization, FP-Rh probe ABPP; shares compounds with LYPLA2 counter; recombinant LYPLA2; inhibition, % at 5.9 µM; 1,100 compounds, 72% hits;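 active means mean inhibition across replicates above the hit cutoff set in the primary screen, cut at about 26% in these data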;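 further: blocked labeling of the enzyme by serine hydrolase FP-Rh probe lowers polarization; 0% = enzyme with DMSO and 100% = wells lacking LYPLA2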
LYPLA2 gel ABPP – LYPLA2 inhibitors in proteome, late-stage follow-up, gel-based competitive ABPP, fluorescence, assay provider; shares compounds with LYPLA2 counter; rhLYPLA2 in mouse brain proteome, gel ABPP FP-Rh; inhibition, % at 20 µM; 150 compounds, 30% hits;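 active means inhibition of LYPLA2 enzyme probe labeling above about 50%, limit read from the data; inactive means inhibition below that limit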;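 further: loss of FP-Rh probe labeling of the LYPLA2 gel band measured as band density; 0% = DMSO only control band and 100% = blank gel background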
An asterisk follows results filed as active; · = not tested or not shown.

SMILES	Rin1-Abl PPI inh	LYPLA2 counter	LYPLA1 inh	Hck-Nef inh	p97 inhibitor	PREPL inhibitor	LYPLA2 conf	others
O=C(NCCCn1ccnc1)C1CCN(S(=O)(=O)c2ccc(F)cc2)CC1	2	3	-1	·	·	-4	·
COc1ccc([C@H]2CC(=O)C=C(c3cccc(OC(F)(F)F)c3)C2)cc1	0	18	12	·	·	0	·
CCN(CC)S(=O)(=O)c1ccc(N2CCOCC2)c(NC(=O)COc2ccc(C#N)cc2)c1	2	77*	4	-2	-7	12	79*	LYPLA2 gel ABPP=64*
C#CCOCCOCCOCCNc1nc(N2CCN(C(=O)CCCCCCCCCCNC(=O)Cn3cc(C[C@@H](C)O)nn3)CC2)nc(N2CCN(C(=O)CCCCCCCCCCNC(=O)[C@@H]([C@H](C)CC)n3cc(CCCCCN)nn3)CC2)n1	10	31*	0	·	·	42	28*
O=S(=O)(c1ccc(Br)cc1)c1nc(-c2ccco2)oc1NCCCn1ccnc1	-1	·	·	·	·	·	·
COc1ccc(/C=C/C(=O)NCc2cn(C)nc2C)cc1COc1ccc(Cl)cc1Br	-4	1	-3	0	-10	-2	·
Cc1ccc(-n2c(C)cc(C(=O)COc3cccnc3[N+](=O)[O-])c2C)cc1	2	31*	0	0	-8	7	21
O=C(NC1CC1)c1ccc2sc([C@H]3C[C@H](O)[C@@H](CO)O3)nc2c1	1	·	·	·	·	·	·
COc1ccc(S(=O)(=O)Nc2cc(SCC(=O)O)c(O)c3ccccc23)cc1	2	28*	5	·	·	12	28*
CCN(CC(=O)Nc1ccc(NC(C)=O)cc1)C(=O)c1ccc(C(=O)c2ccccc2)cc1	4	6	4	·	·	20	·
O=C(Nc1ccc(N2CCN(C(=O)c3cccs3)CC2)cc1)c1ccccc1F	1	27*	5	·	·	18	15
COc1ccc(NC(=O)/C(C#N)=C/c2ccc3c(c2)n(C)c(=O)n3C)cc1	2	-5	-10	1	2	3	·
CC(C)(CNC(=O)CNC(=O)c1ccc(Cl)cc1Cl)N1CCOCC1	-3	·	·	·	·	·	·
Cc1ccccc1OCC(=O)NNC(=S)NC(=O)c1ccccc1[N+](=O)[O-]	-2	-3	0	0	-4	-4	·
CCOC(=O)C1CCN(C2=NC(=O)/C(=C/c3ccc(Cl)cc3)S2)CC1	1	31*	4	·	·	18	35*
Cc1ccc(OCCNC(=O)c2ccc(NC(=O)CC3SC(N4CCCC4)=NC3=O)cc2)cc1 (stereo not given)	3	45*	0	·	·	-27	40*
COc1ccccc1-c1nnc(N)s1	2	28*	6	25	4	15	-2
CN(C)S(=O)(=O)N1CCN(C(=O)c2ccc3c(c2)OCO3)CC1	1	-1	-3	·	·	-2	·
COc1cc(/C=C2\CCc3ccccc3C2=O)cc(OC)c1OC	-3	27*	3	4	-1	7	18
O=C(Nc1ccc(Cl)cc1)Nn1cnc2ccccc2c1=O	4	30*	-5	·	·	6	34*

Source: PubChem
